HP1b chromo inh: HTS for Inhibitors of HP1-beta Chromodomain Interactions with Methylated Histone Tails | AID 540317, 2011 | actives 0.56% (n = 390,000) | AlphaScreen HP1-beta / biotin-H3K9me3 peptide binding | Potency, µM (top dose mostly 114 µM), most hits filed as inhibitors | Chromobox protein homolog 1 (Homo sapiens), P83916; also: nearly all actives have a fitted effect of over 70% in size
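AlphaScreen: HP1-beta (50 nM) preformed 30 min with biotin-H3(1-18)K9me3 peptide (50 nM) in PBS pH 7.4, 0.01% Tween-20. Compound added for 30 min at RT, then streptavidin donor/nickel chelate acceptor beads (10 ug/mL) for 30 min.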
JMJD2A Tudor inh: qHTS Assay for Inhibitors of JMJD2A-Tudor Domain. Lysine-specific demethylase 4A (Homo sapiens), O75164. AlphaScreen JMJD2A-Tudor / H3K4me3 peptide binding. Potency, µM (highest dose often 114 µM), most hits filed as inhibitors. actives 4.4% (n = 390,000); also: nearly all actives have a fitted effect of over 50% in size
BAZ2B inh: qHTS Assay for Inhibitors of BAZ2B; Bromodomain adjacent to zinc finger domain protein 2B (Homo sapiens), Q9UIF8; AlphaScreen BAZ2B-H3K14Ac peptide displacement; Potency, µM (top dose mostly 114 µM), most hits filed as inhibitors; actives 4.4% (n = 360,000); AID 504333, 2011; also: nearly all actives have a fitted effect of over 60% in size
Target sequence (Q9UIF8 whole entry, looked up, the tested form may be a part): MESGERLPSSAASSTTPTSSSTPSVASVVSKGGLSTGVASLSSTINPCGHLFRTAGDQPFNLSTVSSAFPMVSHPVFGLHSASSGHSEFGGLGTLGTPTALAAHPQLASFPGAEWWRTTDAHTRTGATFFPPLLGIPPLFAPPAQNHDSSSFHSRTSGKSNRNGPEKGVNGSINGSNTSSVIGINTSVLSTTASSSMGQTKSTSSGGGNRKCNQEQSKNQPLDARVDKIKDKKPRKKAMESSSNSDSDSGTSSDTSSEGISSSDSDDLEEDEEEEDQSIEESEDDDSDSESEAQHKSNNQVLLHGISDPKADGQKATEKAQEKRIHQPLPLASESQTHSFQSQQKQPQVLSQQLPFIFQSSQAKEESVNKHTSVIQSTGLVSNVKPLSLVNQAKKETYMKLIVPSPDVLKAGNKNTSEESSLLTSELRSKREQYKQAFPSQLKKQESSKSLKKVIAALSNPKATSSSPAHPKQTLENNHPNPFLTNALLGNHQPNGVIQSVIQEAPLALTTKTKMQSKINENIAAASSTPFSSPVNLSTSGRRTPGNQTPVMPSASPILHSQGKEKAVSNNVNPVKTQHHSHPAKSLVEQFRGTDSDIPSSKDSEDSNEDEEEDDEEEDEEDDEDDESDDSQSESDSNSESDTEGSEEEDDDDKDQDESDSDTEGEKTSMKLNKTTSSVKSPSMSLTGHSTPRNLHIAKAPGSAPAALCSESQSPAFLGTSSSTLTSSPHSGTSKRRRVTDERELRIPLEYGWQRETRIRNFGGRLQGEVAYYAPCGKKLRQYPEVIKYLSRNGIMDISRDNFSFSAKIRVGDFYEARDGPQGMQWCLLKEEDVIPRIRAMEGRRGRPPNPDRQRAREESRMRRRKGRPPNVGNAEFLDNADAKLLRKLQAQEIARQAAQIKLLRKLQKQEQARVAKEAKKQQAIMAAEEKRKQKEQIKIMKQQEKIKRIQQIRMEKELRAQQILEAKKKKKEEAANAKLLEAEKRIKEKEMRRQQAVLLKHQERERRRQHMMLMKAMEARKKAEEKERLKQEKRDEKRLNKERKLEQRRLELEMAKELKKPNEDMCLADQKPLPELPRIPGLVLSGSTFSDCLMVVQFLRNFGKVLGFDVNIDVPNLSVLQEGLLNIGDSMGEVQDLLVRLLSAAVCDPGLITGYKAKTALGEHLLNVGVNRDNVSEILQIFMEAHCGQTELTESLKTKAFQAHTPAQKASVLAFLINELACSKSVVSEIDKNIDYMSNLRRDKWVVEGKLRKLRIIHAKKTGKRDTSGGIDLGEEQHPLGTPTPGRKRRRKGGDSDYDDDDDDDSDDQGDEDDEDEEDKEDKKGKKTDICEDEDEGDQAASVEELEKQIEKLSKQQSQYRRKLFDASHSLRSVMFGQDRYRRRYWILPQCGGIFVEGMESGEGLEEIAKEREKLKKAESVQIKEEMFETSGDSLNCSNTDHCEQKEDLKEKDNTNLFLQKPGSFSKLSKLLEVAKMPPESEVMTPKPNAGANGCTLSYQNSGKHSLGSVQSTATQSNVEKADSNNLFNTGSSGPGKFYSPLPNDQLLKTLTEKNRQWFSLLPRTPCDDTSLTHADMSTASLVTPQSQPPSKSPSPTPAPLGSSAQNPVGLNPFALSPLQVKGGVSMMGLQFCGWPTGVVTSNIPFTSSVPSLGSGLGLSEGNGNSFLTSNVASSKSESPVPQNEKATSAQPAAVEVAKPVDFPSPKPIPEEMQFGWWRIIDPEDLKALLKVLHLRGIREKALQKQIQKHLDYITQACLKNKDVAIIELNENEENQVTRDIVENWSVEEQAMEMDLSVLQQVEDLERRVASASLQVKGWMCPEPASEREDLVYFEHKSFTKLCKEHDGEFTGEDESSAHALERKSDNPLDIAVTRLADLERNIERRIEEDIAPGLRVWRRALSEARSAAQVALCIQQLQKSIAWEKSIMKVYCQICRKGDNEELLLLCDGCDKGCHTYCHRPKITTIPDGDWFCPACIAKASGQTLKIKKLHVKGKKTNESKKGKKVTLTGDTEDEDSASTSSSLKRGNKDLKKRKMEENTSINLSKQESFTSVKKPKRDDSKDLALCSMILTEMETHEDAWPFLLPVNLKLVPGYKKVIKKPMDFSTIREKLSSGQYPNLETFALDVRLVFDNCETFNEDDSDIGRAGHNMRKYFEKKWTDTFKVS
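In this displacement format the biotinylated H3(5-23) peptide acetylated at Lys14 serves as ligand at 50 nM, with BAZ2B at 50 nM in PBS pH 7.4 containing 0.01% Tween-20. Donor and acceptor beads are 10 ug/mL final.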
GLS inh: qHTS for Inhibitors of Glutaminase (GLS) | Glutaminase kidney isoform, mitochondrial (Homo sapiens), O94925 | GLS enzymatic activity, qHTS titration | Potency, µM (series often up to 45.5 µM), hits mostly inhibitors | actives 0.21% (n = 410,000)
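hKGA; 45 mM KH2PO4 pH 8.2 + 0.02% Tween-20; cpd via pin tool; 1 mM Gln soln; GluOx/HRP/Amplex Red; RT 30 min; fluor. t0 & final.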
G9a block: qHTS Assay for Inhibitors of Histone Lysine Methyltransferase G9a; AID 504332, 2011; Potency, µM (titrated, usually from 102 µM), actives largely listed as inhibitors; G9a H3K9 monomethylation, AlphaScreen, 2 h; actives 8.8% (n = 350,000); also: nearly all actives have a fitted effect of over 75% in size
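G9a (20 nM) was preincubated 15 min with compound, then reacted 2 h at room temperature with 500 nM biotin-H3K9 peptide and 20 µM SAM. Monomethyl-H3K9 detected by AlphaScreen using anti-H3K9me1 antibody.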
Large screens that a line does not name were inactive; ! = not confirmed by another sample. An excerpt weighted towards active compounds, which were near 10% of everything screened. Calls follow the shape of the dose curve; as a rule, active = well fitted curve in the direction sought with a large enough effect; inconclusive = small, poorly fitted or top-dose-only effect, or another doubt; inactive = no such curve, though single readings can be large; an effect the other way counts as inactive or inconclusive.

COCCNC(=O)c1ccc(C)c(S(=O)(=O)Nc2ccc(C)cc2)c1	G9a block 79µM
COc1cccc(/C=N/Nc2ncnc3scc(-c4ccccc4)c23)c1O	JMJD2A Tudor inh 45µM, BAZ2B inh 13µM, G9a block inconclusive
O=C(Nc1cc(Cl)cc(Cl)c1)c1coc(=O)c(Br)c1	BAZ2B inh 56µM, G9a block 50µM
CC(C)CN(C(=O)COC(=O)CNC(=O)c1ccccc1F)c1c(N)n(Cc2ccccc2)c(=O)[nH]c1=O	none (no result: BAZ2B inh, G9a block)
C/C(=N\NC(=O)c1ccc(Br)o1)c1cc2c(cc1NC(=O)CCC(=O)O)OCO2	BAZ2B inh inconclusive, G9a block 3.2µM
Cc1nnc(SCC(=O)NC2CCCCC2)n1C1CCCCC1	none
CNC(C)C#Cc1c(-c2cc(OC)c(OC)c(OC)c2)noc1C (configuration not stated)	JMJD2A Tudor inh inconclusive, BAZ2B inh inconclusive, G9a block 32µM
O=C(/C=C/c1ccc(O)c(O)c1)O[C@@H]1C[C@](O)(C(=O)O)C[C@@H](O)[C@H]1O	JMJD2A Tudor inh 18µM!, GLS inh inconclusive, G9a block 13µM!
Cc1ccc(-c2noc(C3CCCN(C(=O)c4ccc(Cl)cc4)C3)n2)o1 (configuration not stated)	BAZ2B inh inconclusive, G9a block inconclusive
O=[N+]([O-])c1ccc(Cl)c2c1C1C=CCC1C(c1ccccn1)N2 (configuration not stated)	HP1b chromo inh inconclusive, JMJD2A Tudor inh 39.8µM, BAZ2B inh 44.7µM, G9a block 20µM
Cc1ccc(S(=O)(=O)N(C)c2ccc(C(=O)NCc3cccnc3)cc2)cc1	none
Cc1ccc(C)c2nc3sc(C(=O)O)cc3cc12	G9a block 40µM
O=C(CNC(=O)[C@@H]1Cc2ccccc2CN1)Nc1ccc2c(c1)OCCO2	BAZ2B inh inconclusive, G9a block 39.8µM
O=C(NCCc1ccccc1)c1c[nH]c2ccc(S(=O)(=O)Nc3ccc(F)cc3F)cc2c1=O	none
O=C(C1CCN(S(=O)(=O)N2CCOCC2)CC1)N1CCN(Cc2ccc3c(c2)OCO3)CC1	none
Cc1ccccc1NC(=O)CN1C(=O)S/C(=C\c2ccc(-c3cc(C(=O)O)ccc3C)o2)C1=O	HP1b chromo inh 40µM, JMJD2A Tudor inh 22µM, BAZ2B inh 14µM, G9a block 5µM
Fc1ccc2nc(Nc3nc4cc5c(cc4s3)OCCO5)sc2c1	none
CCOC(=O)C1=C(C)N=c2s/c(=C/c3ccc(OCC(=O)O)cc3)c(=O)n2C1c1ccc(OC)cc1OC (configuration not stated)	JMJD2A Tudor inh 50µM, BAZ2B inh 35µM, G9a block 50µM
CCc1ccc(-n2c(C)nc3cc(C(=O)NCc4cccnc4)ccc32)cc1	G9a block 50µM
CC(=O)Nc1ccc(S(=O)(=O)Oc2cccc(/C=N/N=C3/NC(=O)C(CC(=O)O)S3)c2)cc1 (configuration not stated)	BAZ2B inh 56µM, G9a block inconclusive
O=C(O)c1cccc(Nc2ccc3nonc3c2[N+](=O)[O-])c1	none
CCOC(=O)N1CCN(S(=O)(=O)c2ccc(C)cc2)CC1	none
C=CCC[C@H](Cc1ccc(F)cc1)C(=O)OC[C@H](Cc1c[nH]c2ccccc12)NC(=O)[C@@H](CC=C)CC(=O)N(CCO)Cc1ccccc1	JMJD2A Tudor inh inconclusive (no result: BAZ2B inh, G9a block)
CCn1c(CNC(=O)c2ccc(OC)cc2)nnc1SCC(=O)c1ccccc1	HP1b chromo inh inconclusive, JMJD2A Tudor inh 20µM
O=C(Cc1cccs1)NNC(=S)NC(=O)c1ccccc1	JMJD2A Tudor inh 50µM, G9a block inconclusive
Cc1ccc(C(O)Cn2cc([N+](=O)[O-])nc2C)cc1 (configuration not stated)	none
COC(=O)c1ccc(CSCc2ccc(C(=O)OC)o2)o1	none
CC(=O)N/C(=N\c1nc(C)cc(C)n1)Nc1ccc2ccccc2c1	G9a block 79µM
Cc1ccc(C(=O)N2NC(c3ccc(F)cc3)C3C(=O)N(c4ccc(C)c(C)c4)C(=O)C32)cc1 (configuration not stated)	G9a block 56µM
CC1CCc2sc(-c3n[nH]c(=S)o3)cc2C1 (configuration not stated)	BAZ2B inh inconclusive, G9a block 13µM
CCOc1ccc(S(=O)(=O)NCCOC)cc1C	G9a block inconclusive
CCc1c(C)sc(NC(=O)c2cc(C)no2)c1C#N	BAZ2B inh inconclusive, G9a block 12.6µM
Cc1n[nH]c(=O)c2c(NC(=O)CSc3nc4ccccc4c(=O)n3C(C)C)oc(C)c12	G9a block 56.2µM
CCOc1ccc(S(=O)(=O)Nc2ccc(C(=O)N(C)CC(=O)Nc3ccc(OC)cc3)cc2)cc1	none
CCn1c(SCC(=O)c2cc(C)ccc2C)nc2cc(S(=O)(=O)N3CCOCC3)ccc21	G9a block 25µM
N#CCCn1cc(C(=O)N2CCCCC2)c(-c2cccc([N+](=O)[O-])c2)n1	none
Oc1ccc2cccnc2c1	JMJD2A Tudor inh inconclusive
O=C(COc1ccccc1)NC(Cc1c[nH]c2ccccc12)C(=O)O (configuration not stated)	G9a block 35µM
O=[N+]([O-])c1cc(-n2cccc2)ccc1N1CCOCC1	HP1b chromo inh 71µM, JMJD2A Tudor inh 50µM, BAZ2B inh 35µM, G9a block inconclusive
O=C(O)c1ccccc1C(=O)NCCCCCCNC(=O)c1ccccc1C(=O)O	G9a block inconclusive
O=C(c1cccs1)N1CCN(C2CCN(Cc3ccccc3)CC2)CC1	none
Cn1c(-c2sc3cc(C(F)(F)F)cnc3c2-c2cccs2)n[nH]c1=S	G9a block 4µM
COc1cccc2sc(Nc3nc(-c4cc5ccccc5oc4=O)cs3)nc12	G9a block inconclusive
O=C(NCCC1=CCCCC1)C1CCC(=O)N(Cc2cccc(C(F)(F)F)c2)C1 (configuration not stated)	none
O=C1C(=Cc2ccccc2[N+](=O)[O-])Cc2ccccc21	none (no result: HP1b chromo inh, JMJD2A Tudor inh, BAZ2B inh, G9a block)
O=C1/C(=C/c2ccc(F)cc2)SC(=S)N1CC(=O)N1CCCCC1c1cccnc1 (configuration not stated)	JMJD2A Tudor inh inconclusive, BAZ2B inh inconclusive, G9a block 40µM
Cc1cc(C)nc(Nc2n[nH]c(-c3ccccc3Br)n2)n1	G9a block inconclusive
O=[N+]([O-])c1ccc(Nc2ccccc2)nc1	none
COc1ccc(N2CCN(c3oc(Cc4cccc5ccccc45)nc3C#N)CC2)cc1	HP1b chromo inh inconclusive, JMJD2A Tudor inh inconclusive, BAZ2B inh 4µM
C=CCc1cc(OC)ccc1OCC(O)CN1CCN(c2ccc(OC)cc2)CC1 (configuration not stated)	JMJD2A Tudor inh 45µM, BAZ2B inh 35µM, G9a block 28µM
O=C(CN(c1ccc(F)cc1)S(=O)(=O)c1ccc2c(c1)OCCO2)Nc1ccc2c(c1)OCO2	none
Cc1ccc(-c2nnn(CC(=O)N(c3ccc(F)cc3)C(C(=O)NC3CCCC3)c3ccncc3)n2)o1 (configuration not stated)	none
